The values below come from PubChem BioAssay (Tox21).

Inconclusive results are not listed. A call without a number means that no potency is given here. Activity calls are given as the source filed them. The call rests on the fitted dose curve; in most records, active means well fitted activation curve with a large enough effect in the signal ratio in the repeat runs (not every such curve was filed as active); inconclusive means weak or mixed curves, or effect the other way; inactive means no such curve, though single readings can be large or run the other way; the % refers to the signal ratio.
Potency means the concentration at half of the fitted maximal effect.

Chain of Peroxisome proliferator-activated receptor gamma (Homo sapiens) (P37231 whole entry, looked up): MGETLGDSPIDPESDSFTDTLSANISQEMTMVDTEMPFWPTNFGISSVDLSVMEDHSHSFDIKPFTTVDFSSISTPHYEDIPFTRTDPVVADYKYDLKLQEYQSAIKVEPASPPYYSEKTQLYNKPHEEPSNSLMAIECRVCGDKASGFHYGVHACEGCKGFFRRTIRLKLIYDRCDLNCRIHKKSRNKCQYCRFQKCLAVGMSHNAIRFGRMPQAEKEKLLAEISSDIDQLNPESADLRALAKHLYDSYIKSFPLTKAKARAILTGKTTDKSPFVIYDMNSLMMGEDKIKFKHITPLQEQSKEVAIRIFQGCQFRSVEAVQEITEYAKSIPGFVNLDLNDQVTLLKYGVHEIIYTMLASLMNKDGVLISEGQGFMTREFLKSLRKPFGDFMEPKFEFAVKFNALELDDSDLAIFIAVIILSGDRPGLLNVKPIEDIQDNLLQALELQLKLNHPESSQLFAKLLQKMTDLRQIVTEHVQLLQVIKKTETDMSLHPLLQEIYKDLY

The target of this assay is Peroxisome proliferator-activated receptor gamma (Homo sapiens) (UniProt P37231). Put plainly: qHTS assay to identify small molecule agonists of the peroxisome proliferator-activated receptor gamma (PPARg) signaling pathway (AID 743094). The following applies: HEK293H PPARg-UAS-bla, beta-lactamase FRET ratio, 17 h; series mostly up to 57 µM. The source says:
U.S. Tox21 Program National Center for Advancing Translational Sciences [NCATS] NIH Chemical Genomics Center [NCGC] U.S. Environmental Protection Agency [EPA] National Institutes of Environmental Health Sciences [NIEHS] National Toxicology Program [NTP] U.S. Food and Drug Administration [FDA] Tox21 Assay Overview: The peroxisome proliferator-activated receptors (PPARs) are lipid-activated transcription factors of the nuclear receptor superfamily with three distinct subtypes namely PPAR alpha, PPAR delta (also called PPAR beta) and PPAR gamma (PPARg). All these subtypes heterodimerize with Retinoid X receptor (RXR) and these heterodimers regulate transcription of various genes. PPAR-gamma receptor (glitazone receptor) is involved in the regulation of glucose and lipid metabolism. To identify the compounds that activate PPAR-gamma signaling, GeneBLAzer PPAR gamma UAS-bla HEK293H cell line (Invitrogen, Carlsbad, CA, USA) containing a beta-lactamase reporter gene under control of the control of an upstream activator sequence (UAS) stably integrated into HEK293H cells was used to screen Tox21 compound library.
Tox21 Assay Protocol Summary: PPARg-bla cells were dispensed at 3000 cells/6uL/well in 1536-well black wall/clear bottom plates using a Multidrop Combi (Thermo Fisher Scientific, Waltham, MA) dispenser. After the assay plates were incubated at 37C and 5% CO2 for 5 h, 23 nL of compounds dissolved in DMSO, positive controls or DMSO only was transferred to the assay plate by a Pintool station (Kalypsys, San Diego, CA). The assay plates were incubated at 37C for 17 h. After 1 uL of LiveBLAzerTM B/G FRET substrate was added using a Bioraptr Flying Reagent Dispenser (FRD) workstation (Beckman Coulter, Indianapolis, IN, USA), the plates were incubated at room temperature for 1 h, and fluorescence intensity was measured by an Envision plate reader (PerkinElmer, Shelton, CT).
On to `C=CC(=O)NCOCCCC`, for which the Potency entry is “inactive”.
With `CC(O)CNCC(C)O` (stereo not given), the Potency result was “inactive”.
`Nc1nc(N)c2nc(-c3ccccc3)c(N)nc2n1`: the Potency was 23.9 µM (active).
With `Cc1ccc(C)c(S(=O)(=O)O)c1` the entry was “inactive”; with `NC(N)=S`, “inactive”; with `C1CCCNCC1`, “inactive”.
`c1cnc2c(c1)ccc1cccnc12`: the Potency entry is “inactive”.
As to `Cc1nnc(NS(=O)(=O)c2ccc(N)cc2)s1`, the Potency result is “inactive”.
Next, `Cc1ccccc1Cl`: “inactive”; `CCc1cccc(O)c1`: “inactive”; `CC(CN1c2ccccc2Sc2ccccc21)N(C)C` (stereo not given): “inactive”.
With `CCCCCCCCCCCCCC(=O)O` the entry was “inactive”; with `OCC(CO)(CO)CO`, “inactive”.
Next, `CN1CCCC1=O`: “inactive”.
Regarding `COC(=O)CCCCC(=O)OC`, the Potency result is “inactive”.
Turning to `Oc1ccc(Cc2ccccc2O)cc1`, the Potency result was “inactive”.
With `CC[N+](CC)(CC(=O)Nc1c(C)cccc1C)Cc1ccccc1` the entry was “inactive”; with `COc1cc(NC(=O)CC(C)=O)c(OC)cc1Cl`, “inactive”; with `C[n+]1ccn(CCO)c1`, “inactive”.
Next, `NC(=O)c1ncn([C@@H]2O[C@H](CO)[C@@H](O)[C@H]2O)n1`: “inactive”; `CC(C)c1ccc(C(C)C)cc1`: “inactive”.
Next, `O=C1O[C@H]([C@H](O)CO)C(O)=C1O`: “inactive”; `CC1=CC(=O)CC(C)(C)C1`: “inactive”; `COc1ccc2cc3[n+](cc2c1OC)CCc1cc2c(cc1-3)OCO2`: “inactive”.
For `O=[N+]([O-])c1cc(C(F)(F)F)ccc1Cl`, the Potency result was “inactive”.
As to `CC(=O)Nc1ccc(CC(=O)O)cc1`, the Potency entry was “inactive”.
Next, `CCCCCCCCO`: “inactive”; `CC(C)=CCC/C(C)=C/C=O`: “inactive”.
Turning to `O=C1OC(=O)c2c(Cl)c(Cl)c(Cl)c(Cl)c21`, the Potency result was “inactive”.
Next, `CC1(C)C(=O)N(Cl)C(=O)N1Cl`: “inactive”; `CCCOCC(C)O` (stereo not given): “inactive”.
With `O=c1c(O)c(-c2ccc(O)c(O)c2)oc2cc(O)cc(O)c12` the entry was “inactive”.
With `CC(COCC(C)OC(=O)c1ccccc1)OC(=O)c1ccccc1` (stereo not given) the entry was “inactive”.
As for `N#CCC(=O)O`, the Potency result is “inactive”.
On to `O=Cc1ccc(CO)o1`, for which the Potency result is “inactive”.
As to `CCCCCNCCCCC`, the Potency entry was “inactive”.
With `COC(=O)OC` the entry was “inactive”.
`O=C1CCCCCCCCCCC1`: the Potency entry is “inactive”.
In the case of `O=C(O)C1=NN(c2ccc(S(=O)(=O)O)cc2)C(=O)C1`, the Potency entry is “inactive”.
Take `NC(=O)NC(N)=O`: the Potency result is “inactive”.
